In PubChem BioAssay AID504411 (The Scripps Research Institute Molecular Screening Center, 2011) one finds inhibition data, which are given here for 89 molecules.

Hit rate of the full screen: of about 340,000 compounds, about 200 (0.059%) were called active. Shown is part of a subset that was picked to be rich in actives. Unmarked numbers belong to inactive results. Cut-off read from the data, not from the text of the source: active = inhibition above about 34%; inactive = the rest.

Diacylglycerol lipase-beta (Homo sapiens), sequence (Q8NCG7 whole entry, looked up): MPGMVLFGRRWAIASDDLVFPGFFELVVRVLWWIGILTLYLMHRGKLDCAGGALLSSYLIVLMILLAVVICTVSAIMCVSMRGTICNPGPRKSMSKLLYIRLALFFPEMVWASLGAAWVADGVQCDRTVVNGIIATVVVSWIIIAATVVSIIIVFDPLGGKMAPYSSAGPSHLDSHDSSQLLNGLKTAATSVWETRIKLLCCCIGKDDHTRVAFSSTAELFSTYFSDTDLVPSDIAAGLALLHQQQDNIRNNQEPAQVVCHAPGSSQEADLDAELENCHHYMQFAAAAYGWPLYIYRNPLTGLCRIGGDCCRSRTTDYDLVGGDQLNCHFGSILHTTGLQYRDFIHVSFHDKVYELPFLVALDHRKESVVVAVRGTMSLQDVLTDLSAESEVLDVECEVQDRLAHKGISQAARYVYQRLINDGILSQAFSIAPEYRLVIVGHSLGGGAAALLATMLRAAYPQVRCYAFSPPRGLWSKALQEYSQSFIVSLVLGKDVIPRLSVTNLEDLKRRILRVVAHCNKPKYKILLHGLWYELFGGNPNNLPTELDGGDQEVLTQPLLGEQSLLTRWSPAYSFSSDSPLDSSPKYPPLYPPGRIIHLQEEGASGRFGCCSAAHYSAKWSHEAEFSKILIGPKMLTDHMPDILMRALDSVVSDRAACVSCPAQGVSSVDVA

The experiment concerns the target Diacylglycerol lipase-beta (Homo sapiens) (UniProt Q8NCG7). Put plainly: inhibition of human DAGLB hydrolase activity – biochemical, fluorescence, HTS, primary screen (AID 504411).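 Note: 0% = enzyme with vehicle and 100% = wells lacking enzyme.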 Conditions: HEK293T DAGLB membrane lysate, EnzChek fluorogenic substrate; at 5.17 µM; hits give high values.
Broadly, the inhibition is the relative decrease from the control value, in per cent. In the case of `CC(=O)c1nn(-c2cccc(C(F)(F)F)c2)c(=O)[nH]c1=O`, the inhibition was -0.12%. As for `Cc1ccc(S(=O)(=O)/N=C2\C=C(NS(=O)(=O)c3ccc(C)cc3)C(=O)c3ccccc32)cc1`, the figure is 38.9% (active); as for `COc1ccc(CNC(=O)C(=O)N2CCC3(CC2)OCCN3S(=O)(=O)c2ccc(C)cc2)cc1`, -1.66%. As for `CCN(CC(=O)NCc1cccs1)C(=O)c1cccc(S(=O)(=O)Nc2ccccc2OC)c1`, the figure is 0.52%. As for `CC(Sc1nncn1C)C(=O)Nc1cc(C(F)(F)F)ccc1N1CCOCC1` (centres undefined), the figure is 0.9%; as for `COc1cc(/C=C/C(=O)N2CCc3ccccc3C2)cc(OC)c1OC`, -1.38%. Regarding `CCC(=O)Nc1ccc(S(=O)(=O)NCC2CCCO2)cc1` (centres undefined), the inhibition was 0.13%. As for `COc1ccc(NC(=O)C[C@H]2C(=O)N(CCc3ccccc3)C[C@@H]2C)cc1`, the figure is -3.33%; as for `CN(C(=O)CN1C(=O)CCSc2ccc(S(=O)(=O)N3CCCC3)cc21)c1ccccc1`, 3.08%. Regarding `COCCCNC(=O)[C@H]1N2C(=O)c3ccccc3C2SC1(C)C` (some centres undefined), the inhibition is -1.33%.

`Cc1ccc(-c2cc(C(F)(F)F)n3ncc(C(=O)N4CCCCC4c4cccnc4)c3n2)cc1` (centres undefined): the inhibition is 0.87%.

Turning to `O=C1CCCN1CCCNC(=S)Nc1ccc(F)c(Cl)c1`, the inhibition was 0.01%. As for `COC(=O)c1ccccc1NS(=O)(=O)c1ccc2[nH]c(=O)[nH]c2c1`, the figure is -1.28%.

For `O=C(NCc1ccc2c(c1)OCO2)C(=O)NCC1OCCN1S(=O)(=O)c1ccc(F)cc1` (centres undefined), the inhibition is 1.47%.

For `COC(=O)c1cccc(N2C(=O)C3C4C=CC(CC4)C3C2=O)c1` (centres undefined), the inhibition is -2.32%. The value for `COc1cc(NC(=O)CCS(=O)(=O)c2ccc3c(c2)oc(=O)n3C)cc(OC)c1` was -2.39%; that for `COc1ccc(Br)cc1/C=N/Nc1ccc(S(=O)(=O)Nc2ccccc2C(=O)O)cc1[N+](=O)[O-]` was 35.8% (active); that for `Nc1ccc(OCC(O)C[n+]2ccc(CCS(=O)(=O)[O-])cc2)cc1` (centres undefined) was 0.26%. As for `O=C(N[C@@H]1C/C=C\C[C@@H](CC(=O)N(CCO)Cc2ccccc2)C(=O)N[C@H](Cc2ccccc2)COC1=O)OCC1c2ccccc2-c2ccccc21`, the figure is -1.54%; as for `O=C(O)c1ccccc1-c1ccccc1C(=O)Nc1ccccc1Br`, 0.09%. As for `CCN(CC(=O)Nc1ccc(NC(C)=O)cc1)C(=O)CSC(=S)N1CCCC1`, the inhibition is -0.87%.

Consider `Cc1oc2cc([N+](=O)[O-])c(O)c([N+](=O)[O-])c2c1C(=O)c1ccc(Br)cc1`, for which the inhibition is 44% (active). The value for `Cc1cc(=O)n2nc(N3CCCC(C(=O)NCc4cccc(Cl)c4)C3)sc2n1` (centres undefined) was -0.02%; that for `CCc1c(C)sc(NC(=O)OC)c1C(=O)N1CCOCC1` was -2.33%; that for `Cc1ccc(N2CC(C(=O)N3CCC4(CC3)CC(=O)c3ccccc3O4)CC2=O)cc1C` (centres undefined) was -0.05%. As for `COCc1ccc(CN2CCC(Oc3ccc(C(=O)NCc4ccccn4)cc3)CC2)o1`, the figure is -0.42%.

In the case of `O=C(O)CCCCCCCCc1cn(CN2C(=O)c3ccccc3C2=O)nn1`, the inhibition was 1.19%. Turning to `O=c1[nH]c2c(c(=O)n1-c1ccccc1)CCO2`, the inhibition was 0.85%. As to `COCCNC(=O)CCCN1C(=O)c2ccccc2Sc2ncccc21`, the inhibition was 0.34%. The value for `CCOC(=O)C1CN(S(=O)(=O)c2ccc(F)cc2)C1` was -3.17%; that for `O=C(CCNC(=O)c1ccc([N+](=O)[O-])cc1)NC1CCCCC1` was 0.66%.

Regarding `CC(=O)c1nn(-c2cccc(Br)c2)cc1C(=O)c1cccc2ccccc12`, the inhibition was -10.7%. As for `COc1ccc(S(=O)(=O)N/N=C\c2ccc(OC)c(COc3ccc(C)cc3[N+](=O)[O-])c2)cc1`, the figure is -2.91%; as for `COc1cccc(/C=C2\SC(=S)N(CCCC(=O)N3CCOCC3)C2=O)c1`, -4.26%.

Take `COC(=O)C(=Nc1ccccc1)/C(C(=O)C(=O)N(C)c1ccccc1)=C(\O)c1ccc(Cl)cc1`: the inhibition was 4.54%. As for `CCOC(=O)c1nn(-c2ccccc2F)c2nc(Nc3ccccc3)cc(=O)n12`, the figure is 0.18%; as for `COc1ccc(S(=O)(=O)/N=C2\C=C(NS(=O)(=O)c3ccccc3)C(=O)c3ccccc32)cc1`, 19.7%. As for `COc1cc(CCC(=O)N2CCN(c3ccccc3Cl)CC2)cc(OC)c1OC`, the figure is -2.89%; as for `CCOc1ccccc1OCCCNCc1ccccc1`, -2.73%; as for `CCOc1ccc(Br)cc1S(=O)(=O)Nc1cccc(S(=O)(=O)N(CC)CC)c1`, -0.11%. For the molecule `COc1ccccc1NS(=O)(=O)N(C)C`, the inhibition is -1.14%. For the molecule `O=C(NC1CCCC1)C1CC(=O)N(c2ccc(F)cc2)C1` (centres undefined), the inhibition is 2.14%. As for `COc1ccc(OC)c(NC(=O)CN(C)CCOc2ccc(Br)cc2)c1`, the figure is -4.02%; as for `NC(N)=NCCCc1cn(CC(=O)N2CCNCC2)nn1`, -3.67%; as for `CCOC(=O)C1=C(C)OC(N)=C(C#N)C1c1cncc(-c2ccc(F)cc2)c1` (centres undefined), -3.22%. The value for `O=C(NNc1c2ccccc2nc2ccccc12)c1cc2ccccc2cc1O` was 64% (active); that for `CC(OC(=O)c1cc2ccccc2o1)C(=O)Nc1ccc(N2CCOCC2)cc1` (centres undefined) was -1.16%.

As for `Nc1ccc(Cl)c(S(=O)(=O)Nc2ccccc2Cl)c1`, the inhibition is 2.95%.

With `CCC1C=C(c2ccccc2)C=CN=C1N(CC)CC` (centres undefined), the inhibition was -3.08%. The value for `O=C(c1cccs1)N1CCCC(c2nc(-c3ccc(F)cc3)no2)C1` (centres undefined) was -7.27%. As for `CCOC(=O)C1CCN(C(=O)Nc2ccc(C)c(Cl)c2)CC1`, the figure is 0.52%; as for `CCOC(=O)c1sc(/N=C/Nc2nc(C)c(C(=O)OCC)s2)nc1C`, -0.89%; as for `Cc1cc(F)ccc1S(=O)(=O)Nc1ncnc2scc(-c3ccc(F)cc3)c12`, 11%. Turning to `COc1cccc(/C=N/Nc2ccc(S(=O)(=O)Nc3ccccc3C(=O)O)cc2[N+](=O)[O-])c1O`, the inhibition was 39.5% (active). As for `CC1Cc2ccccc2N1C(=O)c1cc2sccc2n1Cc1ccccc1` (centres undefined), the inhibition was -8.28%. As for `CCOC(=O)C1=NN(c2ccc(Cl)cc2)/C(=C/C2=NCCc3cc(OC)c(OC)cc32)S1`, the figure is 3.17%. On to `O=[N+]([O-])c1cc(S(=O)(=O)CCCN2CCOCC2)ccc1F`, for which the inhibition is -0.41%.

Turning to `C=CCN(C(=O)Cn1ncc2c1-c1cc(C)ccc1OC2)c1ccccc1`, the inhibition was -2.66%. Consider `CCCC(O)(c1ccccc1)C(c1ccccc1)c1ccccn1` (centres undefined), for which the inhibition is -1.16%. As for `CCc1cc(C(=O)N(CC)CC(=O)Nc2c(F)cccc2F)sc1C`, the inhibition is -0.43%. Consider `CCCN(CCC)S(=O)(=O)c1ccc(C(=O)N2CC3CCC(CC3)C2)cc1`, for which the inhibition was -8.08%. The value for `CN1CCC(=NNC(=O)CN(c2cccc(Cl)c2)S(C)(=O)=O)CC1` was -3.34%; that for `O=C(CCCN=C1NS(=O)(=O)c2ccccc21)OCC(=O)c1ccc(F)c(F)c1` was 1.93%; that for `CCOCCCNC(=O)c1cc2c(=O)n3ccccc3nc2s1` was 1.17%. As for `COc1cccc(N(C(=O)CNC(=O)c2ccco2)C(C(=O)NC2CCCCC2)c2cccnc2)c1` (centres undefined), the figure is -2.11%; as for `CC1(C)OC(=O)C(=CNC(CO)C(=O)O)C(=O)O1` (centres undefined), -0.76%. Take `CCOC(=O)c1cnc2ccc(F)cc2c1Nc1ccc2c(c1)OCCO2`: the inhibition was -13.6%.

For `COc1ccc(OC)c(NC(=O)c2cccc(S(=O)(=O)N3CCN(C(C)=O)CC3)c2)c1`, the inhibition is -0.51%. Consider `COCc1cc(C)n(CC(=O)NCC2CCCO2)c(=O)c1C#N` (centres undefined), for which the inhibition is 0.87%. Take `COc1cccc(NC(=O)CN(C)CC(=O)c2c(N)n(Cc3ccccc3)c(=O)n(C)c2=O)c1`: the inhibition is 0.04%. The value for `Cc1ccc(/C=N/NC(=O)C(NC(=O)c2ccccc2)c2n[nH]c(=O)c3ccccc23)cc1` (centres undefined) was 34.8% (active); that for `Cc1ccnc(NC(=O)C2CCN(S(=O)(=O)c3c(C)c(C)cc(C)c3C)CC2)c1` was -5.56%. As for `COc1ccc(C(=O)c2c(C)oc3cc([N+](=O)[O-])c(O)c([N+](=O)[O-])c23)cc1`, the figure is 21.1%; as for `Cc1oc2cc(Br)c(O)c(Br)c2c1C(=O)c1ccccc1`, -1.78%; as for `Cc1ccc(S(=O)(=O)N/N=C(\c2ccccc2)C2CC2)cc1`, 0.32%.

As to `CCCCn1c(N)c(N(CC(C)C)C(=O)C2CSC3(C)CCC(=O)N23)c(=O)[nH]c1=O` (centres undefined), the inhibition is 0.2%. The value for `COC(=O)c1cc(N2CCNCC2)nc2ccccc12` was 1.6%.

Regarding `O=C1COc2ccc(C(=O)COC(=O)c3ccccc3Cl)cc2N1`, the inhibition is -2.51%. Turning to `O=C1N(c2ccc(Cl)cc2)C(c2ccc(Cl)cc2)N2CCCN12` (centres undefined), the inhibition is -1.46%.

Regarding `CCCNC(=O)CCn1cc(-c2ccc(OC)cc2)nc1CCN`, the inhibition was -2.88%. As for `COc1cccc(NC(=S)NC(=O)c2c(Cl)c(C)nn2C)c1`, the figure is -24.9%; as for `Cc1ccccc1C(=O)N1CCC(C(=O)Oc2ccc(C#N)cc2)CC1`, -0.99%; as for `O=C(NCCCN1CCOCC1)c1cnn2c(-c3ccccc3)cc(-c3ccccc3)nc12`, 1.48%.

`C=CCNC(=S)N1CCN(CCN=Cc2c(C)[nH]n(-c3ccc([N+](=O)[O-])cc3)c2=O)CC1`: the inhibition is 1.77%.

Turning to `Cc1cccc2[nH]c(CN(C)C(=O)C3CCC(=O)N(CCc4ccccc4)C3)nc12` (centres undefined), the inhibition is 1.57%.

With `CCN1CCN(CC(=O)c2cc(OC)c(OC)c(OC)c2)CC1`, the inhibition was -1.97%. With `O=C(COC(=O)c1ccc(O)cc1O)NC(=O)c1ccccc1`, the inhibition was 1.38%. The value for `O=c1c2ccccc2nc2n1C(CSCc1cccc(C(F)(F)F)c1)CS2` (centres undefined) was -3.32%; that for `COCc1ccc(C(=O)N2CCc3c([nH]c4ccccc34)C2c2ccccn2)s1` (centres undefined) was 2.71%.
